The supplement of paper PMC6555819

These sequences were tested on VDR:RXRa (NR concentration 270 nM, RXRa partner concentration 90 nM) (assay: PBM binding z-score (relative to random genomic background probes); higher = stronger binding; sequences stand for … in GC…GCGATTGACAGCGTAGAATGAAGG).
Method: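 Protein-binding microarray (Agilent 4x180K custom design, double-stranded 60-nt probes: 5' GC cap, 34-nt variable region, 24-nt constant primer region; full probe sequence given). Purified or IVT nuclear receptor:RXRα heterodimers (3:1 NR:RXRα, mostly 270:90 nM) or homodimers were incubated for 1 h in PBS with 2% milk and no ligand, then detected with Alexa488 antibodies. Fluorescence from o1-orientation probes (~5 replicates averaged) was converted to z-scores against 500 random hg19 background probes. Variable regions are seed direct-repeat (DR0–DR5) sites, all their single-nucleotide variants and half-site ablations.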
CCTCGGAGGACAGAAGGCCAGAGCTGTCCGCTTT gave a PBM binding z-score of -0.762. In the case of CCAGACAGCTGAGAAGGTAACTCAGCCTCGATTA, the PBM binding z-score is reported as -0.312. Work on CGTCCAAGGTCAATGGTAGGTCAGTGAAAGCATT yielded a PBM binding z-score of 4.89. CCTTACGGGTCACGAGGTTATAGCACGACGAGCG gave a PBM binding z-score of 5.23. Sequence CCTACTGGGGCATTCAGAGGTCATTGATCATATG has a PBM binding z-score of 4.47. CGAACTACGTCATTGACAGGACAGTGAATAGTAA showed a PBM binding z-score of -0.122. With TGTGCTAGGTCAACGATGGTCAGCTAATCTGCTA the PBM binding z-score was 1.65. AATACTGGGTCACTAGGCCAGAGTAGGTACGAAT gave a PBM binding z-score of 1.47. Work on TCTGCTAGGTCAGTTGGTGAGCTAACGAGCTGCC yielded a PBM binding z-score of -0.377. Sequence GTACCAAGGTGAATAGGTCTTTGATGAGTAGGCG has a PBM binding z-score of 0.495. In the case of TCTACAGGGTCAAAGGCCAGAGTACGAATGTCGA, the PBM binding z-score is reported as 4.56. CATACAGGGTTAGCTAGGCCAGAGTAGGGACGGC was tested, and the PBM binding z-score was 0.398. TAGCCCAGGTCATGCGGGCCAGTATAGTGTCGGC was tested, and the PBM binding z-score was 3.7. In the case of CAAACTAGGTCCCCGGAAGGTCAAAGTCCGCATG, the PBM binding z-score is reported as 3.23. In the case of CCTAGCAGGCCCATCTGGGTCACTCAAGGCTTGA, the PBM binding z-score is reported as -0.0613. In the case of CCTACTGGGCCATTCAGTGGTCATTGATCATATG, the PBM binding z-score is reported as -0.487. GCATAGAGGTAATACAAGGTGAAAGTCCGATTGT was tested, and the PBM binding z-score was 0.566. TGTTGTAGATCAACAGGAGGTTAAGAAAGATCGA gave a PBM binding z-score of 0.37. Sequence TCGAGTAGGTTACCAATGAGGCATTCAGCTTTCT has a PBM binding z-score of -0.192. For CCTTACGGGTGACTCCAGGTTATAGCATCGGAGT, the PBM binding z-score was 0.497. Work on AGAACGAGGGCACGCTGAGTTGACAGCAGAGTAG yielded a PBM binding z-score of 2.32. In the case of ACTAGCAAGCCAAGTTTGGGTCACTCAAACAAAG, the PBM binding z-score is reported as 0.188. TAGCCTAGGTCATGGGCCAGAATACCACGCGAAC was tested, and the PBM binding z-score was 1.91. Work on TCGAGTAGGTTAGGGGCATTTAGAATGGCGTCGA yielded a PBM binding z-score of 0.556. Work on CAAACTAGGTCACCGGAAGGTCAAAATCCGCATG yielded a PBM binding z-score of 5.69. In the case of TCATATAGGTAAATGCTAGGTGAGAGTCCGATCT, the PBM binding z-score is reported as 0.644. In the case of GCTCGGAGGACAAGTTCAGAGCTTTGTCCGTAGA, the PBM binding z-score is reported as 0.733. For CCTATTAGTTGACCATAAGGGCAAACGAAGCTCG, the PBM binding z-score was 0.834. For GTAACGAGGGCAAAGTTGATAGCATCTGTCGACG, the PBM binding z-score was 1.53. GGAACGAGTGCATTCGAGTTGATAGCATGGCGAT showed a PBM binding z-score of 2.95. Work on ACTCGCAGGACAAAGGTCAGAGCTACGCCAGTGA yielded a PBM binding z-score of 2.77. CCTTACGGGTCACTTCAGGTTATAGCATCGGAGT showed a PBM binding z-score of 4.22. In the case of GCTATTAGTTGAAAGGCCAACCGAATGATTCTCG, the PBM binding z-score is reported as -0.0343. For CTGGAAAGGTCGTGCTCAGGTGAGTATACCAAAC, the PBM binding z-score was 3.1. Work on TGAACGAGGTTAAAGATCAGGGAACGTGGCGTCG yielded a PBM binding z-score of 1.8. AGTCAAAGTTCACTAGGTAACGTACGATTCAGCT was tested, and the PBM binding z-score was 4.24. AGAATGAGGTTATACGTAGATCAGGGTAGAAAGT gave a PBM binding z-score of 1.49. Sequence TCTCGGAGGACACGAAAGGTCAGAGTTCGACATC has a PBM binding z-score of 4.18. In the case of GCTTGTAGATCAAGGTTTAGAAAGACTAAGCTAA, the PBM binding z-score is reported as -0.245. For CAGCCTAGGTCAGGGCCAGTAAAGGAGGAACGTT, the PBM binding z-score was 0.0313.
